Data on 92 compounds can be found in PubChem BioAssay AID1347418 (Sanford-Burnham Center for Chemical Genomics, 2020).

The whole screen tested about 1,300 compounds, of which about 750 (58%) were called active. Some of the results follow.

In this test the target is Sulfhydryl oxidase 1 (Homo sapiens) (UniProt O00391). As to the kind of experiment: QSOX1 enzyme inhibitors, primary screen, biochemical, ROS-Glo H2O2 luminescence, HTS (AID 1347418). As to conditions: recombinant QSOX1, ROS-Glo H2O2 luminescence, at 12.5 µM, active compounds read high; active = any value above zero unless noted.
Sulfhydryl oxidase 1 (Homo sapiens), sequence (O00391 whole entry, looked up): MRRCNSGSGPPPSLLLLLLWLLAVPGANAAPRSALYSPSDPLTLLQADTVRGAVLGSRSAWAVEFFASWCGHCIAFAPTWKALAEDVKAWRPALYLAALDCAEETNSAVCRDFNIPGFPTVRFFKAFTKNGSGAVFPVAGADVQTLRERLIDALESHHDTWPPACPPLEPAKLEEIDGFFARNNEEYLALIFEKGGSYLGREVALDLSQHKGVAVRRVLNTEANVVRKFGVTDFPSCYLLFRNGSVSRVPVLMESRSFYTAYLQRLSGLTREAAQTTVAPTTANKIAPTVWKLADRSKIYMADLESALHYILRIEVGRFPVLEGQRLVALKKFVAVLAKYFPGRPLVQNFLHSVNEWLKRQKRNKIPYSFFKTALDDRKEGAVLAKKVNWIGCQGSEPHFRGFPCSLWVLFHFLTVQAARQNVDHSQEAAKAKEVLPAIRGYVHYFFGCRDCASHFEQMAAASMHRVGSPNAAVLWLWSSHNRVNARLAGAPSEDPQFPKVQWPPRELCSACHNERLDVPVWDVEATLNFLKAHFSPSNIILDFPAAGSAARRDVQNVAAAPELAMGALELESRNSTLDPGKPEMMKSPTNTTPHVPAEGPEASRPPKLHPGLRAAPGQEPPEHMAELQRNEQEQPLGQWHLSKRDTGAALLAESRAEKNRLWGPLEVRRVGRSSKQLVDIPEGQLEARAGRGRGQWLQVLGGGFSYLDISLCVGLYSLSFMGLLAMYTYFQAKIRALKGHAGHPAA
As to `CCCN(CCC)C1CCc2ccc(O)cc2C1` (configuration not stated), the inhibition is 3.7% (active). In the case of `c1ccc2sc(C3(N4CCCCC4)CCCCC3)cc2c1`, the inhibition is 0.2% (active).

As for `NCC(CP(=O)(O)O)c1ccc(Cl)cc1` (configuration not stated), the inhibition is 0.1% (active). Take `C[C@H](N)CN1CCc2ccc(Br)cc21`: the inhibition is 35.7% (active).

As for `COC(=O)C1=CCCN(C)C1`, the inhibition is 0.8% [setting not given] (active). As for `NC(C(=O)O)c1cc(=O)[nH]o1` (configuration not stated), the inhibition is -2.4% (inactive). For the compound `CCCN1CCC[C@@H](c2cccc(O)c2)C1`, the inhibition was -1.9% (inactive). Take `CN1C2CCC1CC(OC(=O)c1cc(Cl)cc(Cl)c1)C2` (configuration not stated): the inhibition is -0.7% (inactive). Regarding `CCCN1CCC[C@@H]2Cc3nc(N)ncc3C[C@H]21`, the inhibition is -0.3% (inactive).

Turning to `CNc1ccc2oc(C[C@H]3O[C@@]4(CC[C@H]3C)O[C@H]([C@H](C)C(=O)c3ccc[nH]3)[C@H](C)C[C@H]4C)nc2c1C(=O)O`, the inhibition was 14.2% [setting not given] (active). `C[C@@H]1O[C@@H](O[C@H]2C[C@@H](O)[C@]3(CO)[C@H]4[C@H](O)C[C@]5(C)[C@@H](C6=CC(=O)OC6)CC[C@]5(O)[C@@H]4CC[C@]3(O)C2)[C@H](O)[C@H](O)[C@H]1O`: the inhibition was 1.8% [setting not given] (active). As for `O=c1[nH]c2ccccc2n1CCCN1CCC(n2c(=O)[nH]c3cc(Cl)ccc32)CC1`, the inhibition is -1.8% [setting not given] (inactive).

Consider `NC(=O)c1ccc(OCC(O)CN2CC=C(c3ccc(F)cc3)CC2)cc1` (configuration not stated), for which the inhibition is 0.4% (active). Turning to `COc1ccc(CNC(=O)/C=C/c2ccc3[nH]cc(CCN(C)C)c3c2)cc1`, the inhibition is 1.8% [setting not given] (active). For the compound `COc1ccc2c(c1OC)C(=O)O[C@H]2[C@@H]1c2cc3c(cc2CCN1C)OCO3`, the inhibition is -2.2% (inactive). Turning to `NC(CCCCCP(=O)(O)O)C(=O)O` (configuration not stated), the inhibition was -4.6% (inactive). For `c1ccc2c(c1)OCC(C1=NCCN1)O2` (configuration not stated), the inhibition was -2.6% (inactive). Turning to `NC1CCc2cc(O)c(O)cc2C1` (configuration not stated), the inhibition was 12.7% (active).

Consider `C=C(C)[C@H]1Cc2c(ccc3c2O[C@@H]2COc4cc(OC)c(OC)cc4[C@@H]2C3=O)O1`, for which the inhibition was 8.2% [setting not given] (active). `CC[C@@H](C(N)=O)N1CCCC1=O`: the inhibition is -2.6% [setting not given] (inactive). For `NCC(O)c1ccc(O)cc1` (configuration not stated), the inhibition was 6.8% [setting not given] (active).

Regarding `CC(C)N(CCC(C(N)=O)(c1ccccc1)c1ccccn1)C(C)C` (configuration not stated), the inhibition was 6.1% [setting not given] (active). Consider `CCCC(C)(COC(N)=O)COC(=O)NC(C)C` (configuration not stated), for which the inhibition is 1.5% [setting not given] (active). With `C=C(C)[C@H]1CN[C@H](C(=O)O)[C@H]1CC(=O)O`, the inhibition is -6.1% (inactive). For the compound `C=CCN1C[C@@H](C)N([C@H](c2ccc(C(=O)N(CC)CC)cc2)c2cccc(OC)c2)C[C@@H]1C`, the inhibition was -4.2% (inactive). For `NC(N)=Nc1ccc2[nH]c3c(c2c1)C[C@@]1(O)[C@H]2Cc4ccc(O)c5c4[C@@]1(CCN2CC1CC1)[C@H]3O5`, the inhibition was 7.1% [setting not given] (active). Regarding `c1ccc2c(N3CCNCC3)cccc2c1`, the inhibition was 2.2% (active).

With `C#CCOC(=O)C1=CCCN(C)C1`, the inhibition is -6.3% (inactive).

With `O=c1c2ccccc2[se]n1-c1ccccc1`, the inhibition is 61% [setting not given] (active). In the case of `Ic1ccccc1CNC1C2CCN(CC2)C1C(c1ccccc1)c1ccccc1` (configuration not stated) it was -6.2% (inactive); in that of `O=[N+]([O-])/C=C/c1ccc2c(c1)OCO2`, -5.8% (inactive).

As for `NCCc1ccc(O)cc1`, the inhibition was -0.2% [setting not given] (inactive). Take `Cc1nccc2c1[nH]c1ccccc12`: the inhibition is -2% [setting not given] (inactive). Turning to `CN1CC[C@@]2(C)c3cc(OC(=O)Nc4ccccc4)ccc3N(C)[C@@H]12`, the inhibition was 8.3% (active).

As to `Cc1sc2ccccc2c1CC1=NCCN1`, the inhibition was -3.3% (inactive).

Turning to `CC(N)c1cccc(Cl)c1Cl` (configuration not stated), the inhibition was 6.2% (active). `COc1ccc2c(c1)c(CCN1CCOCC1)c(C)n2C(=O)c1cccc(Cl)c1Cl`: the inhibition was 1.4% (active).

As to `CC(C)(C)NCC(O)c1ccccc1Cl` (configuration not stated), the inhibition was -0.6% (inactive). In the case of `CN[C@@H]1C[C@@H](c2ccc(Cl)c(Cl)c2)c2ccccc21` it was -1.2% (inactive).

As for `C[C@]12N[C@H](Cc3ccccc31)c1ccccc12`, the inhibition was 2.8% [setting not given] (active). Regarding `Clc1ccc(N2CC3CCC(C2)N3)nn1`, the inhibition is 1.8% (active).

In the case of `O=C1CC[C@@]2(O)C3Cc4ccc(O)c5c4C2(CCN3CC2CC2)[C@H]1O5` (some centres not stated), the inhibition was 1.2% [setting not given] (active). For `O=C1C=CC(=O)C=C1`, the inhibition is -2.3% (inactive). `NC(=O)COc1c(F)cc(SCCNS(=O)(=O)c2ccccc2)cc1F`: the inhibition is 4% (active).

Regarding `NCCCP(=O)(O)O`, the inhibition was 6.4% (active). `COc1ccc(OC)c(C(O)C(C)N)c1` (configuration not stated): the inhibition is -1.4% [setting not given] (inactive). As to `OCc1cnc[nH]1`, the inhibition was -0.7% (inactive). For the compound `N[C@@H](CCl)C(=O)O`, the inhibition was -3.4% (inactive). With `CC(C)(O)[C@@H]1[C@H]2OC(=O)[C@@H]1[C@]1(O)C[C@H]3O[C@]34C(=O)O[C@H]2[C@]14C` (tested in a mixture with another compound) the figure was -1.5% (inactive).

As for `NC(Cc1cc(O)c(O)cc1O)C(=O)O` (configuration not stated), the inhibition was 12% (active). Take `COc1ccccc1N1CCNCC1`: the inhibition was -0.9% [setting not given] (inactive).

Regarding `CN1CCC(c2c[nH]c3ccc(O)cc23)CC1`, the inhibition is 26.8% (active).

Turning to `N#CC(=Cc1ccc(O)c(O)c1)C(N)=S`, the inhibition was 26.9% (active). With `Cc1o[nH]c(=O)c1CC(N)C(=O)O` (configuration not stated) the figure was 4.2% (active). Regarding `O=C(O)CCCc1ccc(N(CCCl)CCCl)cc1`, the inhibition was 4.4% [setting not given] (active). Turning to `O=C1NCN(c2ccccc2)C12CCN(CC1COc3ccccc3O1)CC2` (configuration not stated), the inhibition is -3.1% (inactive). In the case of `S=C(NC1CCCCC1)N1CCC(c2cnc[nH]2)CC1` it was -1.7% (inactive); in that of `Oc1ccc2c3c1O[C@H]1c4[nH]c5ccccc5c4C[C@@]4(O)C(C2)N(CC2CC2)CCC314` (some centres not stated), 8.5% [setting not given] (active). Regarding `NCC(O)c1cc(O)c(O)cc1F` (configuration not stated), the inhibition was 12.3% (active).

With `NNC(N)=O`, the inhibition is 2% (active). For `COc1ccc(C(CN(C)C)C2(O)CCCCC2)cc1` (configuration not stated), the inhibition was -1.3% (inactive). As to `CC(Cc1ccc(OCC(=O)O)cc1)NCC(O)c1cccc(Cl)c1` (configuration not stated), the inhibition is -3.3% (inactive).

With `CN(C(=O)Cc1ccc(Cl)c(Cl)c1)C(CN1CCCC1)c1cccc(OCC(=O)O)c1` (configuration not stated), the inhibition was 1.2% (active).

As for `Nc1ccc(CCN2CCN(c3cccc(C(F)(F)F)c3)CC2)cc1`, the inhibition is 2.2% (active). In the case of `CC(C)c1cccc(C(C)C)c1O`, the inhibition is 0.9% (active). Take `N#CC(C#N)=Cc1ccc(O)c(O)c1`: the inhibition is 31.5% (active). With `CC(=O)[C@H]1CC[C@H]2[C@@H]3CC[C@H]4C[C@H](O)CC[C@]4(C)[C@H]3C(=O)C[C@]12C`, the inhibition is -0.2% [setting not given] (inactive). With `NCCc1c[nH]c2ccc(C(N)=O)cc12` the figure was 0.5% (active); with `OC1CCCCC1N1CCC(c2ccccc2)CC1` (configuration not stated), -0.9% [setting not given] (inactive); with `O=[N+]([O-])c1cc(O)c(O)c([N+](=O)[O-])c1`, 13% (active). With `CCCn1c(C)c(C(=O)c2ccc3ccccc3c2)c2ccccc21`, the inhibition was 3.4% [setting not given] (active).

With `CN1CC[C@@]2(C)c3cc(O)ccc3N(C)C12` (some centres not stated), the inhibition was 15.2% (active). For the compound `C[Se]C[C@H](N)C(=O)O`, the inhibition is 3.9% (active). As to `Fc1ccc(C(OCCN2CCN(CCCc3ccccc3)CC2)c2ccc(F)cc2)cc1`, the inhibition was 6.5% (active). In the case of `NC(=O)CN1CC(O)CC1=O` (configuration not stated) it was 1.1% [setting not given] (active); in that of `O=C1CCCN1CC#CCN1CCCC1`, -8.1% [setting not given] (inactive). As for `O=S1(=O)N(CCN2CC=C(c3c[nH]c4cc(F)ccc34)CC2)c2cccc3c2N1CCC3`, the inhibition was 4.2% (active). On to `CCn1cnc2c(Nc3cccc(Cl)c3)nc(N[C@@H]3CCCC[C@@H]3N)nc21`, for which the inhibition was 0.3% (active). In the case of `CCOC(=O)c1ncn2c1[C@@H]1CCCN1C(=O)c1cc(OC)ccc1-2` it was 3.1% (active); in that of `Nc1ccncc1`, -1% [setting not given] (inactive); in that of `CNCCc1ccc(O)c(O)c1`, 7.7% (active). With `CC12CCC3C(CCC4=C(O)C(=O)CCC43C)C1CCC2=O` (configuration not stated) the figure was 0.2% [setting not given] (active). `O=C(O)[C@@H]1CCN1`: the inhibition is 9.3% (active). Turning to `O=C(O)c1nn(Cc2ccc(Cl)cc2Cl)c2ccccc12`, the inhibition was 6.3% [setting not given] (active). As to `NCc1cc(=O)[nH]o1`, the inhibition was -4.8% (inactive). With `C[C@]12Cc3cn4c(nc3C=C1CCC1C2CC[C@@]2(C)[C@H]1CC[C@@]2(O)C#N)nc1ccccc14` (some centres not stated) the figure was 2.7% (active); with `O=P1(N(CCCl)CCCl)NCCCO1` (configuration not stated), 4.8% (active). Consider `C/C(O)=C(\C#N)C(=O)Nc1cc(Br)ccc1Br`, for which the inhibition was -1.3% (inactive). Consider `CC(=O)c1c(O)c(C)c(O)c(Cc2c(O)c3c(c(C(=O)/C=C/c4ccccc4)c2O)OC(C)(C)C=C3)c1O`, for which the inhibition was 0.8% (active). As to `CCN1C[C@@]2(COC)C3[C@@H](OC)C4[C@@H]1C3([C@@H]1C[C@@]3(O)[C@H](OC(=O)c5ccccc5)[C@@H]1[C@]4(OC(C)=O)[C@@H](O)[C@@H]3OC)[C@H](OC)C[C@H]2O`, the inhibition is 2.6% (active). Take `CCCN(CCC)CCc1c[nH]c2ccc(C(N)=O)cc12`: the inhibition was -6.3% [setting not given] (inactive). Regarding `NC(CP(=O)(O)O)C(=O)O` (configuration not stated), the inhibition was 2.8% (active).

What is called inhibition is the drop in the measured response relative to a control, in per cent.
